# Assay outcomes as filed in PubChem BioAssay.
# In the library only some 21% were active in any assay of this set; here they are far more common.
# NS1 inh: inhibitors of influenza NS1 protein function. AID 2326. Potency, µM (doses to about 46.1 µM), for the others: at the top dose activity, positive = more growth. 0.4% of 270,000 active; calls by dose curve; further: potency means the concentration at half of the fitted maximal effect; actives are rising curves; nearly all actives have a fitted effect of over 50% in size
#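 Compounds were scored for reversing the slow growth caused by influenza A NS1 in S. cerevisiae, measured by optical density at 600 nm. Assay medium contained 2% galactose at pH 6.0; NS1-free yeast of the same strain were the positive control.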
# Sm TGR inh: S. mansoni TGR enzyme inhibition. Q962Y6. purified TGR, DTNB reduction, TNB absorbance 405 nm. Potency, µM (highest dose often 114 µM), for the others: top-dose activity change, negative = inhibition, most hits filed as inhibitors. 3% of 360,000 active. AID 485364; further: potency means the concentration at half of the fitted maximal effect; on the % scale 0 is the no-effect control and ±100 the full control effect; nearly all actives have a fitted effect of over 60% in size
#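 First, TGR (20 nM dispensed) and NADPH were mixed with compound. Second, a 15 min room-temperature incubation followed. Third, further NADPH and then DTNB were added to start the reaction. Finally, TNB absorbance was monitored kinetically.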
# CHX counter-1: counter-screen for Shiga toxin inhibitors: cycloheximide protein synthesis inhibition; cell reporter, cycloheximide protein synthesis inhibition counterscreen; max response, %; 12% of 300,000 active; AID 2314; in the data active means max response mostly above about 13%, no sharp cut-off; inactive means mostly below about 14%; further: read at 38.3 µM for the half of the compounds with a filed dose; 0% is about no effect
# Pf growth 48h: inhibits P. falciparum growth in the first generation, 48 h; P. falciparum luciferase growth in erythrocytes, 48 h; Potency, µM (highest dose often 28.7 µM), for inactives: at the top dose activity change, negative = inhibition, most hits filed as inhibitors; 5.9% of 310,000 active; further: potency means the concentration at half of the fitted maximal effect; on the % scale 0 is the no-effect control and ±100 the full control effect
#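 Cell-based growth assay: transgenic P. falciparum expressing firefly luciferase, cultured in red cells within RPMI 1640 containing 0.5% w/v Albumax, 24 mM bicarbonate and gentamycin. A drop in luciferase activity indicates inhibition.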
# Shiga toxin inh: blocks Shiga toxin action in Vero cells; 9.2% of 290,000 active; AID 2315; Vero cells, Shiga toxin protein synthesis inhibition reporter; inhibition, % at 38.7 µM; in the data active means inhibition mostly above about 28%, no sharp cut-off; inactive means mostly below about 43%; further: 0% is about no effect
# Pf growth 96h: P. falciparum growth inhibition at 96 hour, primary screen for plastid delayed-death inhibitors; Potency, µM (doses to about 28.7 µM), without a hit: at the highest dose activity change, negative = inhibition, most hits filed as inhibitors; 6.9% of 320,000 active; AID 504834; P. falciparum luciferase reporter growth, 96 h; further: potency means the concentration at half of the fitted maximal effect; on the % scale 0 is the no-effect control and ±100 the full control effect
#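 Plates of compound plus infected erythrocytes (2% hematocrit, 0.05% parasitemia final) incubate 96 hours, 37 C, 5% CO2. Detection reagent added; reduced luminescence from the parasites' luciferase reporter flags inhibition.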
# CHX counter-2: protein synthesis counter-screen activity for Shiga toxin hits; 3% of 510 active; Potency, µM (series often up to 38.3 µM), for inactives: at the top dose activity (activation), usual class: activators; shares compounds with Shiga toxin inh; Cycloheximide counterscreen, protein synthesis reporter, Shiga toxin assay; AID 2318; calls by dose curve; further: potency means the concentration at half of the fitted maximal effect; 0% is about no effect
# An asterisk follows results filed as active; u = inconclusive; x = not tested or not shown; + = active, no number; [ ] = remark or other dose. Unless noted, the call rests on the fitted dose curve; in most records, active means well fitted curve in the direction sought with a large enough effect; inconclusive means small, poorly fitted or top-dose-only effect, or another doubt; inactive means no such curve, though single readings can be large; an effect the other way counts as inactive or inconclusive.
SMILES,NS1 inh,Sm TGR inh,CHX counter-1,Pf growth 48h,Shiga toxin inh,Pf growth 96h,CHX counter-2
C=C1C(O)C2OC3(CCC(/C=C/C(C)C4CC(C)=CC5(OC(CC(C)(O)C(=O)O)CCC5O)O4)O3)CCC2OC1C(O)CC(C)C1OC2(CCCCO2)CCC1C (centres undefined),x,x,-3,x,+,x,3%
C=CCNC(=S)N1CCN(CCN=CC2=C(O)CC(c3ccc(Cl)cc3)CC2=O)CC1 (centres undefined),x,4%,-2,u,-11,-31%,x
CCn1c(P(C)(=O)O)nc2cc(NC(=O)c3ccccc3F)ccc21,x,7%,7,34%,32*,10%,-1%
COc1ccc(C)cc1NC(=O)C(Sc1nnc2ccccn12)c1ccccc1 (centres undefined),-9%,1%,-3,-14%,-2,-12%,x
COc1ccc(NC(=O)CSc2nccn2-c2cccc(OC)c2)cc1,-75%,4%,0,6%,40*,u,2%
O=C(O)c1ccc(OCc2ccccc2)c(Cl)c1,-30%,x,x,x,x,x,x
COc1ccc(CNC(=O)C[C@H]2C(=O)N(CCc3ccccc3)C[C@@H]2Cc2ccccc2)cc1,-19%,-8%,-2,11%,-2,0%,x
O=C(NCC(=O)N1CCN(c2ccccn2)CC1)c1ccc(Br)o1,-6%,-5%,9,14%,36*,10%,-3%
Cc1cc(N2CCC(C(=O)Nc3ccc(F)cc3C)CC2)n2nc(C)c(-c3ccc(Cl)cc3)c2n1,x,6%,x,x,x,x,x
CC(=O)c1cccc(N2C(=O)C3C4CCC(C4=C(C)C)C3C2=O)c1 (centres undefined),u,-6%,1,-17%,25*,-17%,-3%
CCOCCCNC(=O)NC12CC3CC(CC(C3)C1)C2,3%,-9%,-10,-19%,-22,-2%,x
COc1ccc(S(=O)(=O)Nc2c(C(=O)O)[nH]c3ccccc23)cc1OC,8%,3%,16,4%,30*,-18%,5%
COc1ccccc1C(=O)Nc1cccc(S(=O)(=O)N2CCCC2)c1,11%,13%,-1,-2%,-12,-17%,x
O=C(c1ccc(N2CCOCC2)nc1)N1CCOCC1,-9%,4%,1,22%,58*,8%,5%
COc1ccc(C(=O)CC(=O)C(=O)Nc2ccc(C)cc2Cl)cc1,3%,u,9,x,22*,6%,-2%
Cc1ccc(O)c(NC(=O)C2CCCCC2)c1,-3%,8%,8,0%,34*,u,1%
CCOC(=O)c1c(NC(=O)/C=C/c2ccc(C)cc2)sc(C(C)=O)c1C,x,-32%,x,x,x,x,x
CCOC(=O)C1=C(C)NC(=O)NC1c1ccc(OCC(=O)Nc2ccccc2)c(OC)c1 (centres undefined),-45%,-2%,7,u,39*,u,0%
Cc1cccc(N2CCN(C(=O)Cc3ccc(Br)cc3)CC2)c1C,-9%,-25%,19,-12%,66*,-5%,u
COc1ccc(C)cc1N1C(=N)/C(=C2/Nc3ccccc3S2)C(c2ccccc2)C1=O (centres undefined),17%,-16%,-1,13µM*,21*,-104%,-2%
COc1ccc(NC(=O)c2cc(C)on2)cc1OC,-2%,-1%,-1,33%,28*,x,9%
COc1ccc(C2=CC(c3ccc(C)cc3)n3nnnc3N2)cc1 (centres undefined),-14%,-13%,-2,u,69*,u,4%
Nc1ccc2nn(-c3cccc4ccccc34)nc2c1,-4%,4%,2,u,49*,x,3%
O=C(O)c1ccc(Cl)c(S(=O)(=O)Nc2ccccc2Cc2ccccc2)c1,22%,u,-2,12%,-5,13%,x
COc1ccccc1C(=O)NNC(=O)c1ccc2ccccc2c1,-10%,-13%,1,47%,x,52%,-1%
COc1cc(Cl)c(NC(=O)c2cc(S(=O)(=O)N3CCCCC3)c[nH]2)c(OC)c1,x,-9%,x,x,x,x,x
